# Assay results: ChEMBL document CHEMBL3988442, “University of Dundee, Small-Polar-MMV Screening Library” (2021)
# For some of these results: Entries with a potency or affinity are not part of this list.
# Columns and labels:
# Parameters in all cases: scale not given: direction of the effect not stated beside the values
# [1] = target: Protein translocase subunit SecA (Escherichia coli (strain K12)) (UniProt P10408); assay: Assay to Identify E. coli SecA ATPase Inhibitors; type: functional; settings: 30 µM
# [2] = target: T1, Ubiquitin-activating enzyme e1, putative (Leishmania donovani (strain BPK282A1)) (UniProt E9BSI1); assay: Leishmania donovani Ubiquitin Activating Enzyme (LdE1); type: functional; settings: 30 µM
# T1 sequence (whole entry): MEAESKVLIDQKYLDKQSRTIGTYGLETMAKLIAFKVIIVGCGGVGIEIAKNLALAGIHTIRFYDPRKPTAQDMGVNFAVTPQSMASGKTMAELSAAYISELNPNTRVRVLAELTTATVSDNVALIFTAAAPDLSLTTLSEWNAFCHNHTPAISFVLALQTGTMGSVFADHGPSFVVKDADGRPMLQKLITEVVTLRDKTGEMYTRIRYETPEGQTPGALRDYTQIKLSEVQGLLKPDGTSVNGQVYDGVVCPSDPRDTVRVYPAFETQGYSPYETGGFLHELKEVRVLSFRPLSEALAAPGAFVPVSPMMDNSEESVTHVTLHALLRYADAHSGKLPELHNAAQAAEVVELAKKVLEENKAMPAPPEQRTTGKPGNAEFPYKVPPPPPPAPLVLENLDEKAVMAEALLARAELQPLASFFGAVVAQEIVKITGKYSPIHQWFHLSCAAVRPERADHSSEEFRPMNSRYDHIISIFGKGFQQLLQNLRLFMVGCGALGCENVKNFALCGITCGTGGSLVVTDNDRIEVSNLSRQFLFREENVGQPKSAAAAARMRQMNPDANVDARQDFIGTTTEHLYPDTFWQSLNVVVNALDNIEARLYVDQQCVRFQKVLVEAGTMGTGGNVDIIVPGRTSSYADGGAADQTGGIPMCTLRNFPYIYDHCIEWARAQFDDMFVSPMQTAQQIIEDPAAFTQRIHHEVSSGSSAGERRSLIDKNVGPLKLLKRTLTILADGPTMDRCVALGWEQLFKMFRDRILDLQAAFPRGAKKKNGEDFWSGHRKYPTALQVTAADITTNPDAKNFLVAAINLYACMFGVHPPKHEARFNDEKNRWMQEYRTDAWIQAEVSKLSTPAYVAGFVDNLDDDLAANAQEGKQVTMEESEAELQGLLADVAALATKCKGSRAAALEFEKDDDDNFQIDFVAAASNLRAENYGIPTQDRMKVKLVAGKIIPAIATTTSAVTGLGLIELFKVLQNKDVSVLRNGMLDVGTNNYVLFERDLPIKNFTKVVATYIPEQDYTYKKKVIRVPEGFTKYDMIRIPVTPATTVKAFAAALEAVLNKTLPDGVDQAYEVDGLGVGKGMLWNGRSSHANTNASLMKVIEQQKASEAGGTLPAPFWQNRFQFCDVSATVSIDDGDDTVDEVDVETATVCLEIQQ
# [3] = target: AMP-activated protein kinase, AMPK (Homo sapiens) (UniProt P54646+O43741+P54619+Q9UGJ0+Q9Y478+Q13131+Q9UGI9); assay: AMP-dependent Kinase enzyme assay. An in vitro enzyme assay that detects ADP turnover that is directly proportional to AMPK activity. This uses naive AMPK that is activated during the assay with MK-8722; type: functional; settings: 30 µM
# [4] = target: Sialic acid-binding Ig-like lectin 9 (Homo sapiens) (UniProt Q9Y336); assay: Hs-Siglec9 ALPHAscreen SOP 20170721; settings: 10 µM
# Trypanosoma cruzi = assay: Trypanosoma cruzi phosphomannomutase and mannose-1-phosphate guanylyltransferase assay; type: functional; settings: 10 µM
# [5] = target: T2, Arginase-2, mitochondrial (Homo sapiens) (UniProt P78540); assay: in vitro enzyme assay to detect the production of urea directly proportional to the activity of Arginase II; type: functional; settings: 33.3 µM; further: in the data most compounds retested in dose-response had high values
# T2 sequence (whole entry): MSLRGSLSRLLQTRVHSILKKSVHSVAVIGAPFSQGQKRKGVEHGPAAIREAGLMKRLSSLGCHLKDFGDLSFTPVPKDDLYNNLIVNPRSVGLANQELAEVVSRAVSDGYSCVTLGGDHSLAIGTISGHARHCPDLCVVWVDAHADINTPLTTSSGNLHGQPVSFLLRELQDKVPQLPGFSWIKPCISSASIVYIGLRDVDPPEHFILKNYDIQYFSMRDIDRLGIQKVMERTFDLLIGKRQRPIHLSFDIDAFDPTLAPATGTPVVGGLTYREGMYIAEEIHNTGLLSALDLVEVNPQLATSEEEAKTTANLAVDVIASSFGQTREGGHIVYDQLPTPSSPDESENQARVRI
# [6] = target: T3, Proteasome subunit beta (Trypanosoma cruzi) (UniProt O96673); assay: Trypanosoma cruzi proteasome chymotrypsin-like activity (TcProtChymo) assay.; further: in the data most compounds retested in dose-response had high values; type: functional; settings: 9.37 µM
# T3 sequence (whole entry): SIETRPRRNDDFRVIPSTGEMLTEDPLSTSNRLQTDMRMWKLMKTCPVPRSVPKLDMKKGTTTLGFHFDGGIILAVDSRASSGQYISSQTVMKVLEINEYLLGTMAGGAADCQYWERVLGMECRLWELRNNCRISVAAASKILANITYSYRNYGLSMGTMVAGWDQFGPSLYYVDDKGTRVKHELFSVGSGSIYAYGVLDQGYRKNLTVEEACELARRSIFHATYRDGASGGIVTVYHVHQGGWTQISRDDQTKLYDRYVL
# Homo sapiens = species: Homo sapiens; assay: To identify inhibition of the IFN signalling (Jak-Stat) pathway via expression of an eGFP reporter gene under the control of an IFN-stimulated response element (ISRE) containing MxA promoter.; type: functional; settings: 30 µM
# [7] = target: T4, Tyrosyl-tRNA synthetase, putative (Trypanosoma cruzi (strain CL Brener)) (UniProt Q4DSP6); assay: Trypanosoma cruzi tyrosyl tRNA synthetase (TcYRS) _High Tyrosine SOP; type: functional; settings: 30 µM; further: in the data most compounds retested in dose-response had high values
# T4 sequence (whole entry): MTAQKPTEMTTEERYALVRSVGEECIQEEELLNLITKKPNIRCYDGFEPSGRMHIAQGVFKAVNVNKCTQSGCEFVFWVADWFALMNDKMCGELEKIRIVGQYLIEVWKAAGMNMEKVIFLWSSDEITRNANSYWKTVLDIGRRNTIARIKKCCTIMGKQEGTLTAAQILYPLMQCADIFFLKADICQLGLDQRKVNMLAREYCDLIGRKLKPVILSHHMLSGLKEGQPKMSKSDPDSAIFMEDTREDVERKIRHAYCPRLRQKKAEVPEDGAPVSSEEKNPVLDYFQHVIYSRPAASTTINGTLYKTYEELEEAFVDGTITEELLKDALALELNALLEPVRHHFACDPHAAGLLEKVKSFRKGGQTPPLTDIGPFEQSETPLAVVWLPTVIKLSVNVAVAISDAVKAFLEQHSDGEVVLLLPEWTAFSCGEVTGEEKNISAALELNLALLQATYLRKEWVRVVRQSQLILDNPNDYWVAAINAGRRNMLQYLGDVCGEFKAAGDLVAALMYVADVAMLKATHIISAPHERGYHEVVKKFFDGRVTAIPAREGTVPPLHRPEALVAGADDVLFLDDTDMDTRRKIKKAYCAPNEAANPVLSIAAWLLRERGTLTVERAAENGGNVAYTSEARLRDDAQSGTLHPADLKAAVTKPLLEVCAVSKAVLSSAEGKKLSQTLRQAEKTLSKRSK
# [8] = target: T4, Tyrosyl-tRNA synthetase, putative (Trypanosoma cruzi (strain CL Brener)); assay: Trypanosoma cruzi tyrosyl tRNA synthetase (TcYRS) SOP; type: functional; settings: 30 µM
# [9] = target: Chromo domain-containing protein 1 (Saccharomyces cerevisiae (strain ATCC 204508 / S288c) (Baker's yeast)) (UniProt P32657); assay: ScCHD-1 Enzyme Inhibition Assay; type: functional; settings: 30 µM; further: in the data most compounds retested in dose-response had high values
# Chain of Chromo domain-containing protein 1 (Saccharomyces cerevisiae (strain ATCC 204508 / S288c) (Baker's yeast)) (P32657 whole entry, the tested form may be a part): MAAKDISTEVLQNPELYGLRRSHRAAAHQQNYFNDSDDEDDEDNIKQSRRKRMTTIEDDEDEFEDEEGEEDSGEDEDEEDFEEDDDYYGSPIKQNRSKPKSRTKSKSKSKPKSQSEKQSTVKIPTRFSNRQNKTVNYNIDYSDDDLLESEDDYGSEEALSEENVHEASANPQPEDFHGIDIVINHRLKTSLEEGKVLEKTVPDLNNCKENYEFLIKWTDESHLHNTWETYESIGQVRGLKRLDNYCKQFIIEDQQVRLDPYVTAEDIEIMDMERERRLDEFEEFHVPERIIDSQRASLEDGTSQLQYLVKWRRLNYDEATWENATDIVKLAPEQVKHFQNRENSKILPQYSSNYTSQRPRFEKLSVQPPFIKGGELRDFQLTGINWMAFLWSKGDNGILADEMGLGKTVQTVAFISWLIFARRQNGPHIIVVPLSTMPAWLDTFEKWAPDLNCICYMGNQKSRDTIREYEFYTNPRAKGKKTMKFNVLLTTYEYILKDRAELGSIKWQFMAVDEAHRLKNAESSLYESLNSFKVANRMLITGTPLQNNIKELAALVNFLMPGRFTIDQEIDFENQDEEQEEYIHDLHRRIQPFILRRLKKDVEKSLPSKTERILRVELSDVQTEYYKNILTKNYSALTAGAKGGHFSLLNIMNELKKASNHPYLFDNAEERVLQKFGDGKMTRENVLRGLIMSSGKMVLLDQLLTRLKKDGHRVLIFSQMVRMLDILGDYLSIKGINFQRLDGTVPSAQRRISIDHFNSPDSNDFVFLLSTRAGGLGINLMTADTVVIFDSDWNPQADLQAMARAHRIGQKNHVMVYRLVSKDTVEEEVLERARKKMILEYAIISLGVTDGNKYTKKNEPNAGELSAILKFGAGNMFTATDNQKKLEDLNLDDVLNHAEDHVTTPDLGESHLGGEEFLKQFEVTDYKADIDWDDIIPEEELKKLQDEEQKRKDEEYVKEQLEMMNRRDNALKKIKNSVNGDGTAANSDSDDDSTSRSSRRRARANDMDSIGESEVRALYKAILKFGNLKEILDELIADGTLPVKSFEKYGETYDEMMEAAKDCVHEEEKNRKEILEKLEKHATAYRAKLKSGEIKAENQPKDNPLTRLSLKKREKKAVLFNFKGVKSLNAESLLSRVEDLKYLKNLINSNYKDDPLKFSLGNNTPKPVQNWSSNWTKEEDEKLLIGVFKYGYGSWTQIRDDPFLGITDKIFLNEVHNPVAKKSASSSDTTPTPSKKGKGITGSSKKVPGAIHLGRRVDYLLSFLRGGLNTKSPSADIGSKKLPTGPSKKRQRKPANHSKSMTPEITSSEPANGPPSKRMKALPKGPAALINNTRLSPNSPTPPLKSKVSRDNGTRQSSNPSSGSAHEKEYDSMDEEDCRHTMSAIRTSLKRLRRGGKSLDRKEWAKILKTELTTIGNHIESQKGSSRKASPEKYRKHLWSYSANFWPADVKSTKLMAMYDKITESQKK
# Chain of Protein translocase subunit SecA (Escherichia coli (strain K12)) (P10408 whole entry): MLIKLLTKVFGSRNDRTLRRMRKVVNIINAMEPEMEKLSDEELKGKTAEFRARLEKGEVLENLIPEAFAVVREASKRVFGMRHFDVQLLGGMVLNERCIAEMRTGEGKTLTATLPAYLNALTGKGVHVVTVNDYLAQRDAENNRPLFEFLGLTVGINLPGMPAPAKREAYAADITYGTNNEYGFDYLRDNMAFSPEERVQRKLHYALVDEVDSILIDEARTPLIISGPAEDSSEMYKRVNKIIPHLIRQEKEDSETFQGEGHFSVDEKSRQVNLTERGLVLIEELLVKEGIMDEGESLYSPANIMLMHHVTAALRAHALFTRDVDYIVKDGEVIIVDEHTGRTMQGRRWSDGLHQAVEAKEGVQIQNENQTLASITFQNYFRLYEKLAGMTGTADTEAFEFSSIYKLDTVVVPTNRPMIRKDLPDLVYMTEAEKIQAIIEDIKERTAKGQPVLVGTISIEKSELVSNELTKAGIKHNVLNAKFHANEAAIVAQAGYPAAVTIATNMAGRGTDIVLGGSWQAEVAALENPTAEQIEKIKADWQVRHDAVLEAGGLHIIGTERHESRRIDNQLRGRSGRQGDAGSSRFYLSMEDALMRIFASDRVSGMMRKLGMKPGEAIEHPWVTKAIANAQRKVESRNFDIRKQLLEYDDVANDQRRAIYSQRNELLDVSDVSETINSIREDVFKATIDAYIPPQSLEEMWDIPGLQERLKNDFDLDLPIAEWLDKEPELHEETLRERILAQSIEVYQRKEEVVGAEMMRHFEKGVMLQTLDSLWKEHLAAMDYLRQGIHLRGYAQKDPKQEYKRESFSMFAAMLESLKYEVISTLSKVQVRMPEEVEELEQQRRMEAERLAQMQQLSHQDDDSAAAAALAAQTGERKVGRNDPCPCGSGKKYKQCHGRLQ
# Chain of Sialic acid-binding Ig-like lectin 9 (Homo sapiens) (Q9Y336 whole entry): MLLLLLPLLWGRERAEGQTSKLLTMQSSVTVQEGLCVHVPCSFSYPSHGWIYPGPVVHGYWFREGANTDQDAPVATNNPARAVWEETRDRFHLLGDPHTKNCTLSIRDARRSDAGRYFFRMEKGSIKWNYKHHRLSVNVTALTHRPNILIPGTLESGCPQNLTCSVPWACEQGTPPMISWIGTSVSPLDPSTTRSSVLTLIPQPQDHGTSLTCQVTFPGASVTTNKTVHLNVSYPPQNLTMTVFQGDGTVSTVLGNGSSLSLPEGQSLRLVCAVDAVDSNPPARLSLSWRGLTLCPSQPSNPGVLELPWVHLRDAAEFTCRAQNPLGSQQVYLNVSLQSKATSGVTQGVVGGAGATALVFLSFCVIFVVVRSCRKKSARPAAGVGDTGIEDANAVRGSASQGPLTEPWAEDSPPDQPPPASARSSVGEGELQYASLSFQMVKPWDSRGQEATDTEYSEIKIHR
Structure (SMILES),Percent Effect [1] [%],Percent Effect [2] [%],Percent Effect [3] [%],Percent Effect [4] [%],Percent Effect (Trypanosoma cruzi) [%],Percent Effect [5] [%],Percent Effect [6] [%],Percent Effect (Homo sapiens) [%],Percent Effect [7] [%],Percent Effect [8] [%],Percent Effect [9] [%]
Cc1ccc(CN2CCc3ncc(CNS(C)(=O)=O)n3CC2)o1,-0.0355,8.22,-1.38,6.78,-5.56,-1.6,15.3,16.8,7.29,16.1,-0.506
CCN(CC(=O)NC(C)C)S(=O)(=O)N1CCCCCC1,-2.15,16.2,-3.94,11.8,2.64,3.23,12.3,5.69,3.23,16.1,-10.9
CC1CN(Cc2noc(C3CC3)n2)CCN1Cc1nccn1C (configuration not stated),-5.15,2.53,-12.8,3.3,5.19,-2.66,1.72,8.77,6.4,11.4,-1.35
COCC(=O)N1CC[C@H]2C[C@@H](c3nnc(C4CC4)o3)O[C@@H]2C1,-5.18,18.7,-7.93,0.755,1.74,-57.2,19.5,-2.44,4.17,17.5,-6.39
Cc1nc(NCCc2ccc(Cl)cc2)cc(C(=O)N2CCOCC2)n1,0.862,5.2,-3.84,11.5,3.64,-44.1,9.98,23.7,7.53,16.1,-2.1
Cc1cc(C)nc(CCNC(=O)[C@H]2CNC[C@@H](C(=O)N3CCCC3)C2)n1,-5,0,2.23,-0.778,-8.33,-5.59,5.91,29.4,2.08,3.7,-3.88
Cc1ccoc1C(=O)N1C[C@H]2CCC[C@@]2(COCc2ccncc2)C1,-1.22,18.2,-2.61,3.02,2.66,-3.23,-2.44,1.6,5.29,11.5,-4.37
CCCNC(=O)N1CCC(Oc2cc(C)ccc2F)(C(=O)O)CC1,-2.42,9.72,-3.19,22.9,6.9,24.3,1.75,-5.25,-1.05,10.3,-1.57
CCc1nc(CC(=O)N2CCn3c(nnc3C(F)(F)F)C2)cs1,-2.58,0,6.61,5.79,0.564,4.98,3.17,-25.8,-0.49,0,-6.79
COc1ccc(CCN2CCc3c(nc(C4CC4)n3C)C2)cc1,-2.18,18.2,-12.2,-0.11,-3.18,0.356,9.12,18.2,6.8,2.44,-7.4
O=C(C1CC1)N1CCCC1C1CCN(Cc2ccccc2)CC1 (configuration not stated),-2.89,2.63,6.02,-2.3,0.682,-4.73,4.31,-4.47,4.25,5.2,-2.33
COCCN1CCC(Cc2cncc(-c3ccc(C(=O)O)cc3)n2)C1 (configuration not stated),-5.18,1.35,42.5,-3.43,-3.75,-2.55,3.43,12.6,1.07,1.3,-3.54
c1cnnc(N2CCCC2CNc2ncnc3ccccc23)c1 (configuration not stated),-3.22,-3.8,9.15,-3.44,-4.41,4.09,9.61,36,25,27.9,-16.5
O=C(c1ccsc1)N1CC(C(=O)N2CCOCC2)C2(CCOCC2)C1 (configuration not stated),-0.06,2.6,3.52,3.83,-6.21,-3.23,16.5,7.29,-29.6,-1.28,-0.146
NC(=O)C1CCN(Cn2nc(-c3ccc(F)cc3)oc2=O)CC1,-3.92,2.6,9.43,0.452,-22.7,4.14,22,24.3,-1.07,1.24,-2.23
O=c1[nH]c2c(c(=O)n1C1CCCCC1)CCC2Nc1ccccc1Cl (configuration not stated),-2.47,6.67,-9.22,-1.39,4.71,92.1,5.36,33.1,-9.52,-7.69,-11.3
CCC(CC)C(CNC(=O)Nc1ccc(C)cc1)N1CCOCC1 (configuration not stated),-3.76,22.8,-8.69,-4.59,4.63,-0.76,3.52,5.24,-25.1,21.5,-8.39
